Beta cell apopt – beta cell apoptosis inhibition | INS-1E cytokine-induced death, ATP luminescence, 48 h; percent of positive-control rescue, neutral wells zero | protection from apoptosis, % (test concentration not listed) | 300,000 tested, 0.8% active | AID 435005;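 active = Every replicate reaches about 75%, or at least half do and their mean reaches it too, limit read from the data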;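 also: higher means more ATP so stronger rescue from cytokine killing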
697 NFkB inh – inhibitors of the PMA/ionomycin-induced NF-kB reporter in 697 B cells | 697 B-cell NF-kB luciferase reporter, 16 h | 330,000 tested, 0.33% active | inhibition, % at 4 µM; in the data active = inhibition above about 35%
Jurkat NFkB inh – lowers PMA/ionomycin-induced NF-kB signal in Jurkat cells | PMA/ionomycin-induced NF-kB luciferase reporter, luminescence | inhibition, % at 4 µM | 330,000 tested, 0.53% active | AID 435003; in the data active = inhibition above about 50%
Gli-Sufu block – antagonists of Gli-Sufu signaling | 340,000 tested, 0.74% active | AID 588413 | inhibition, % at 5 µM | Sufu-KO-LIGHT fibroblasts, Gli luciferase reporter luminescence;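 active = inhibition above about 55%, limit read from the data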
Jurkat NFkB conf – inhibitors of the PMA/ionomycin-induced NF-kB reporter in Jurkat cells, retest; inhibition, % at 4 µM; Jurkat NF-kB luciferase, 16 h; shares compounds with Jurkat NFkB inh; AID 435020; 2,700 tested, 27% active;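 active = inhibition reaching about 45% at 4 µM in either replicate, limit read from the data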
Hits are given with their value; – = inactive; · = no result shown. In the library only some 1.8% were active in any assay of this set; here they are far more common.

SMILES | Beta cell apopt | 697 NFkB inh | Jurkat NFkB inh | Gli-Sufu block | Jurkat NFkB conf
CCOC(=O)c1ccc(S(=O)(=O)N2CCN(CC(O)COc3cccc(C(C)=O)c3)CC2)cc1 (configuration not stated) | – | · | · | – | ·
CCOc1ccccc1-c1nc(CN2CCCN(C(=O)c3ccco3)CC2)c(C)o1 | – | – | – | – | ·
COc1ccc(NC(=O)C(=O)NCC2CCCN2S(=O)(=O)c2cccs2)cc1 (configuration not stated) | · | – | 65 | – | 54
COc1ccc(-c2ccc(OC)cc2)cc1 | – | – | – | – | ·
Cc1ccc(/C=N/n2nnnc2N)cc1 | – | – | – | – | ·
O/C(=C\c1ccc2ccccc2n1)c1ccc(O)cc1O | – | – | – | – | –
Cc1nn(-c2ccccc2)c(C)c1/C=N/NC(=O)c1cc(-c2ccc(Cl)s2)[nH]n1 | – | – | 72 | – | –
CCOC(=O)c1cnc(-n2nc(C)cc2C)nc1NNc1cc(-c2ccccc2)nc(C)n1 | · | – | – | · | ·
Cc1c(C(=O)Nc2ccccc2)csc1-c1ccccc1 | – | – | – | – | –
COc1ccc(-n2cc(-c3ccc(Br)cc3)[nH]c2=S)cc1 | – | – | – | – | ·
Cc1cc(C(=O)Nc2sc3c(c2C#N)CCCCC3)cs1 | – | – | – | – | –
COc1cccc(NC(=O)Cc2nnc(SCC(=O)NC3CCCC3)n2C)c1 | – | – | – | – | ·
CCc1c(C)nc2cc(-c3ccc(OC)c(OC)c3)nn2c1N1CCC(C)CC1 | – | – | – | – | ·
COc1ccc(-n2ncc3c(NC(C)C)ncnc32)cc1 | – | – | – | – | –
COc1cc(NS(=O)(=O)c2ccc(NC(=S)NC(=O)c3sc4cc(F)ccc4c3Cl)cc2)nc(OC)n1 | – | – | – | – | ·
CC(=O)c1cccc(NC(=S)NC(=O)c2ccc(Br)cc2)c1 | – | – | 91.3 | – | –
CC(C)Sc1oc(-c2ccco2)nc1S(=O)(=O)c1ccc(F)cc1 | – | – | – | – | ·
COc1ccc(Nc2nc(NCC3CCCO3)c3ccccc3n2)c(OC)c1 (configuration not stated) | – | – | – | – | ·
COC(=O)c1ccc(Nc2cc(C)nc3ccc(C)cc23)cc1 | – | – | 59 | – | –
O=C(NC12CC3CC(CC(C3)C1)C2)c1ccc(-c2ccc(Cl)cc2)o1 | – | – | – | – | –
CN(Cc1c(C(=O)N/N=C/c2c(F)cccc2Cl)nnn1-c1nonc1N)c1ccccc1 | – | – | – | – | ·
c1cnc(SCCOc2ccc3c(c2)CCC3)nc1 | – | – | – | – | –
COc1cc(OC)cc(-c2nc3cc(C)ccc3o2)c1 | – | – | – | – | –
COc1ccccc1Nc1nn2c(=O)c3ccc(C(=O)N4CCC(C)CC4)cc3nc2s1 | – | – | – | – | ·
c1ccc(-c2noc(-c3ccc4ccccc4c3)n2)nc1 | – | – | 54.3 | 61.9 | 77.0
SMILES | Beta cell apopt | 697 NFkB inh | Jurkat NFkB inh | Gli-Sufu block | Jurkat NFkB conf
CC(=O)c1ccc(NC(=O)c2ccc([N+](=O)[O-])o2)cc1 | – | – | – | – | ·
Cc1ccc(C)c(NC(=O)C(Sc2ncnc3ccccc23)c2ccccc2)c1 (configuration not stated) | – | – | – | – | ·
NS(=O)(=O)c1ccc(Oc2ccc(S(N)(=O)=O)cc2)cc1 | – | – | – | – | ·
Cc1ccc(C2=NNC(c3cccc(F)c3)S2)cc1 (configuration not stated) | – | – | – | – | –
COc1cccc(-c2noc(-c3cccnc3)n2)c1 | – | – | – | – | ·
COc1ccccc1C(=O)NCC(=O)n1nc(C)cc1C | – | – | – | – | ·
Cc1cccc(-c2noc(-c3ccc4c(c3)OCO4)n2)c1 | – | – | – | – | –
NC(=O)CC(NC(=O)Cc1ccc(Br)cc1)c1ccc(NC2CCCC2)c([N+](=O)[O-])c1 (configuration not stated) | – | – | 51 | – | –
CCn1c(SCc2c(Cl)cccc2Cl)nc2nc3c(cc2c1=O)CCCC3 | – | – | 55.0 | – | –
CN(c1ccccc1)S(=O)(=O)c1ccc(NC(=O)c2nc(S(C)(=O)=O)ncc2Cl)cc1 | 99 | – | 53 | – | –
O=C(CSCc1c(Cl)cccc1Cl)NCC1CCCO1 (configuration not stated) | – | – | – | – | ·
CCn1ccnc1[C@@H]1C[C@H]2CN(Cc3cccc(Cl)c3)C(=O)[C@]23CCCN13 | – | – | – | – | ·
Cc1cnc(NC(=O)C2CC(=O)N(c3cccc(Cl)c3)C2)s1 (configuration not stated) | – | – | 75 | – | 72
CC(=O)/C(C#N)=C1\NC(=O)C(Cc2ccc(F)cc2)S1 (configuration not stated) | – | – | – | – | ·
O=C(CNC(=O)c1ccco1)N=Nc1c(O)n(CCc2ccccc2)c2ccccc12 | – | – | 66.8 | – | 51.4
Cc1csc(N(C(=O)c2cccc(S(=O)(=O)N3CCCC3)c2)c2ccccc2)n1 | – | – | – | – | ·
O=C(Sc1ccc(Cl)cc1)c1cccc(Cn2cc(C(F)(F)F)ccc2=O)c1 | – | – | – | – | ·
CCCc1nc2oc3c(NCCCN(C)C)ncnc3c2c2c1CCCC2 | – | – | 90 | – | –
Cc1ccccc1-n1ncc(C(C)NC(=O)c2ccco2)c1C (configuration not stated) | – | – | – | – | ·
COc1ccc(-c2nc(-c3ccc(Br)o3)no2)cc1 | – | – | – | – | –
O=C(NC1CCN(Cc2ccccc2)CC1)C1CCN(S(=O)(=O)c2cccc3cccnc23)CC1 | · | – | – | – | ·
COc1ccc2nc(Nc3ccccc3OC)sc2c1 | – | – | – | – | –
COc1cc(Nc2ccc(C)cc2)c([N+](=O)[O-])nc1[N+](=O)[O-] | – | – | 58 | – | 50
CCc1nn2cc(-c3ccccc3)nc2s1 | – | – | – | – | ·
CCOC(=O)Nc1nc(-c2ccccc2)c(C(=O)c2ccc(Cl)cc2)s1 | – | – | 54 | – | 55
Cc1nnc(SCC(=O)Nc2nsc(-c3ccc(C(C)(C)C)cc3)n2)s1 | – | – | – | – | –
CN(C)c1ccc(N=Nc2ccccc2C(=O)OCC(=O)N2CCCC2)cc1 | – | – | – | – | ·
Cc1ccc2c(c1)C=CC(C#N)N2C(=O)c1ccccc1 (configuration not stated) | – | – | 55.4 | – | –
COc1ccc2nc(Nc3ccccc3)sc2c1 | · | – | – | – | –
COc1ccc(-c2cc(CCCC(=O)NCCc3cc(OC)ccc3OC)no2)cc1 | – | – | – | – | ·
